Rows were chosen to be rich in hits. Some 8% of all compounds tested hit in one or more screens of this group.
SARS PLP yeast: inhibitors of SARS-CoV papain-like protease in yeast; S. cerevisiae expressing SARS-CoV PLpro, growth rescue; Potency, µM (highest dose often 32.9 µM), actives largely listed as activators; hit rate 0.19% among 330,000; AID 485353; calls by dose curve; note: nearly all actives have a fitted effect of over 55% in size
FMDV inh: blocks foot and mouth disease virus; FMDV antiviral cell-based qHTS; Potency, µM (doses to about 57.9 µM), usual class: inhibitors; hit rate 1.2% among 410,000; calls by dose curve; tested in HEK293T cells; note: read-out not given here; nearly all actives have a fitted effect of over 45% in size
HCV inh: HCV inhibition; Huh7.5.1 HCVcc-Cre infection, luciferase reporter, 44 h; Potency, µM (series often up to 41.8 µM), most hits filed as inhibitors; hit rate 3.4% among 340,000; active = well fitted inhibition curve with a large enough effect; inconclusive = small, poorly fitted or top-dose-only effect, or another doubt; inactive = no such curve, though single readings can be large or run the other way
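Reporter virus HCVcc-Cre (~0.5 moi) infects cells exposed to compound; seeding density 1,000 cells/well with 4 h settling beforehand. Luminescence, 15 sec read, taken 44 h post-infection following a 15 min RT substrate incubation.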
HCMV antiviral: human cytomegalovirus inhibition. HFF cells, HCMV-luciferase reporter, 72 h; active compounds read low. activity change, negative = inhibition, % at 57.5 µM. hit rate 4.5% among 410,000. AID 1259415; in the data active = activity change below about -60%; inconclusive = no clear call, values can overlap the other calls; inactive = above about -39%
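Inhibition of viral replication was scored as loss of reporter luminescence in HFFs infected with HCMV-luciferase (MOI 1 PFU/cell) for 72 h; compounds tested at 2 doses, normalized to buffer and Salinomycin controls.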
MARV entry inh: blocks Marburg virus binding to or entry into cells; Potency, µM (doses to about 37.8 µM), usual class: inhibitors; hit rate 1.8% among 300,000; Marburg virus pseudotyped entry inhibition, cell reporter; AID 540276; calls by dose curve; tested in HEK293 cells
LASV entry inh: Lassa virus entry inhibition; Lassa virus pseudotype entry inhibition, cell reporter; Potency, µM (series often up to 37.9 µM), most hits filed as inhibitors; hit rate 1.2% among 300,000; AID 540256; calls by dose curve; tested in HEK293 cells; note: nearly all actives have a fitted effect of over 50% in size
Each line names hits and unclear results; the compound was inactive in the other large screens; ! = a repeat was not active.

COc1ccc2oc(C(=O)NC3(C)CCS(=O)(=O)C3)c(C)c2c1 (stereo not given)	HCV inh inconclusive, HCMV antiviral -101, MARV entry inh inconclusive
O=C(/C=C/c1ccc(Cl)cc1)Nc1ccc(N2CCCCC2)cc1	MARV entry inh inconclusive
CC(NCC(O)COCCC12CC3CC(CC(C3)C1)C2)c1ccccc1 (stereo not given)	FMDV inh 31.6µM, HCV inh 7.94µM, HCMV antiviral -98.4, MARV entry inh 11.6µM, LASV entry inh inconclusive
Cc1cc(-c2ccnc(-n3ncc(C(=O)N(C)Cc4nccs4)c3C)n2)c(C)s1	none (no result: SARS PLP yeast, HCV inh, HCMV antiviral, MARV entry inh, LASV entry inh)
Cc1cc(C)c2cc3c(N)c(C(=O)N4CCc5ccccc5C4)sc3nc2c1	HCV inh inconclusive (no result: FMDV inh)
CCc1cc2c(nc1CC)CCN(CCC(C)=NO[C@@H](C)CN1CCCc3nc(C)c(C)cc31)C2	none (no result: SARS PLP yeast, FMDV inh, HCV inh, HCMV antiviral, LASV entry inh)
CN1C(=O)C(n2ccc3ccccc32)c2cccc(F)c21 (stereo not given)	none (no result: SARS PLP yeast, FMDV inh, HCV inh, MARV entry inh, LASV entry inh)
Cc1nn(Cc2ccccc2Cl)c(C)c1NC(=O)c1nc2ncccn2n1	HCMV antiviral -63
C/C(=N/O)C(=O)NCCCn1ccnc1	none (no result: SARS PLP yeast, FMDV inh, HCV inh, HCMV antiviral, LASV entry inh)
Cc1cc(C)c(C)c(S(=O)(=O)N2CCC(C(=O)Nc3ccncc3)CC2)c1C	FMDV inh inconclusive, MARV entry inh inconclusive
COc1ccc(NC(=O)CCc2nc(C3=CCN(Cc4cccc(Cl)c4)CC3)no2)cc1OC	FMDV inh 32µM (no result: SARS PLP yeast, HCV inh, MARV entry inh)
CCOC(=O)C1(CCOc2ccccc2)CCN(Cc2cccc(OC)c2)CC1	HCV inh 11µM (no result: SARS PLP yeast, MARV entry inh, LASV entry inh)
CCOc1ccc(C(=O)Nc2cccc(C(=O)O)c2)cc1Cl	FMDV inh 8.9µM, MARV entry inh inconclusive, LASV entry inh inconclusive
Oc1c(C(Nc2ccccn2)c2ccccc2F)ccc2cccnc12 (stereo not given)	HCMV antiviral -95.4, LASV entry inh inconclusive (no result: SARS PLP yeast, HCV inh, MARV entry inh)
O=C(COc1ccc(Br)cc1)N1CCNC1=O	none (no result: MARV entry inh, LASV entry inh)
CC(=O)c1ccccc1NC(C(=O)NC1CCCCC1)c1ccccc1F (stereo not given)	none (no result: SARS PLP yeast, FMDV inh, HCV inh, MARV entry inh, LASV entry inh)
O=C1NC(=O)N(Cc2ccco2)C(=O)/C1=C\c1cccn1CCOc1ccc(Cl)cc1	FMDV inh 35µM
O=c1c(-c2ccc(F)cc2)nc2cnc(Oc3ccccc3)nc2n1Cc1cccs1	none (no result: SARS PLP yeast, HCV inh, HCMV antiviral, MARV entry inh, LASV entry inh)
Cc1cc(C)cc(NS(=O)(=O)c2ccc3[nH]cc(C(=O)NCc4ccco4)c(=O)c3c2)c1	HCMV antiviral -73!, MARV entry inh inconclusive, LASV entry inh inconclusive
CCCCc1c(-c2ccc(OC)cc2)ncn1CCc1ccccc1OC	FMDV inh 22µM, HCMV antiviral -85 (no result: SARS PLP yeast, HCV inh, MARV entry inh, LASV entry inh)
CSc1ncc(Cl)c(C(=O)Nc2ccc(S(=O)(=O)N3CCC(C)CC3)cc2)n1	FMDV inh inconclusive, HCMV antiviral -77, MARV entry inh inconclusive, LASV entry inh inconclusive (no result: SARS PLP yeast, HCV inh)
COc1ccc(C(=O)NCc2ccon2)cc1OC1CCN(C(C)C)CC1	none (no result: MARV entry inh, LASV entry inh)
O=C(CCCO)N/N=C/c1ccccc1[N+](=O)[O-]	HCMV antiviral inconclusive, MARV entry inh inconclusive
COc1ccc(-c2nn(-c3ccccc3)cc2C(=O)O)cc1N	none (no result: MARV entry inh, LASV entry inh)
CCn1c(SCC(=O)NC(C)(C)C)nnc1-c1ccncc1	none
O=C1CN=C(c2ccc[nH]2)c2cc(Cl)ccc2N1	HCMV antiviral -94.3 (no result: MARV entry inh, LASV entry inh)
COc1ccc(CNS(=O)(=O)c2ccc3c(c2)N(C(C)=O)CC(C)S3)cc1 (stereo not given)	FMDV inh inconclusive, HCV inh inconclusive, HCMV antiviral -91.2, MARV entry inh inconclusive, LASV entry inh inconclusive
CCCCc1c(Cc2ccccc2)ncn1CCc1ccccc1OC	FMDV inh inconclusive, HCMV antiviral -76 (no result: SARS PLP yeast, HCV inh, MARV entry inh, LASV entry inh)
CCOC(=O)[C@]12Cc3c(cc(OC)c(OC)c3OC)[C@H]1N(C(C)C)C(=O)c1ccccc12	FMDV inh inconclusive, HCMV antiviral -100 (no result: SARS PLP yeast, HCV inh, MARV entry inh, LASV entry inh)
O=C(NC1CC1)c1cccc(NC(=O)C2CC2)c1	HCMV antiviral -81 (no result: SARS PLP yeast, MARV entry inh, LASV entry inh)
C=CCn1c(=O)c(C(=O)NCc2ccc(Cl)cc2)c(O)c2ccccc21	HCMV antiviral -66 (no result: MARV entry inh, LASV entry inh)
Cc1cccc(C(=O)NCc2nc(-c3ccccc3NC(=O)C3CCCO3)oc2C)c1 (stereo not given)	none (no result: SARS PLP yeast, HCV inh, HCMV antiviral, MARV entry inh, LASV entry inh)
CCCCn1c(N)c(N(CCOC)C(=O)C2CCN(C(=O)c3ccc(F)cc3)CC2)c(=O)[nH]c1=O	none
CC(C)C(=O)NC(=S)Nc1ccc(CN2CCOCC2)cc1	none (no result: MARV entry inh, LASV entry inh)
O=C(Nc1ccccc1)N1N=CCC1c1ccccc1 (stereo not given)	HCMV antiviral inconclusive
CN(C)CCNC(=O)C1CC(=O)N(c2ccc(F)c(Cl)c2)C1 (stereo not given)	HCV inh inconclusive
CN(C(=O)CS(=O)(=O)c1cccc(Cl)c1)c1ccccc1	none
COc1cc(SC)ccc1C(=O)Nc1nc2ccccc2[nH]1	FMDV inh 0.035µM, HCMV antiviral -98, MARV entry inh inconclusive, LASV entry inh inconclusive
Cc1cc(C)cc(OCc2cc(=O)n3c(-c4ccccc4)csc3n2)c1	none (no result: SARS PLP yeast, HCV inh)

Assay outcomes from PubChem.
